Assay results reported in PubChem BioAssay AID1159580 (chemical genetic matrix, 2015).
Hit rate of the full screen: of about 5,500 compounds, about 2,000 (36%) were called active. Roughly 18% stayed inconclusive and do not appear here. Rule as the data show it: active = normalized growth mostly below about 0.91 (no sharp cut-off); inconclusive = no clear call, values can overlap the other calls; inactive = mostly above about 0.92. Some of the results follow.

Experiment: chemical genetic growth profiling, strain panel (AID 1159580);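 also: tested at 20 µM; growth read once vehicle control cultures reached saturation at 30 °C; 1 = growth at the plate median or of vehicle wells; lower values mean less growth of the strain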
Conditions: growth OD

Measured: normalized growth

CC(=O)Oc1cccc2c1C(=O)c1c(OC(C)=O)cc(C(=O)O)cc1C2=O
active: S. cerevisiae deletion strains, locus YKL160W, strain elf1, hits give low values 0.901 | S. cerevisiae deletion strains, locus YKR001C, strain vps1, hits give low values 0.174 | S. cerevisiae deletion strains, locus YKR026C, strain gcn3, hits give low values 0.908 | S. cerevisiae deletion strains, locus YLL001W, strain dnm1, hits give low values 0.901 | S. cerevisiae deletion strains, locus YLL026W, hits give low values 0.917 | S. cerevisiae deletion strains, locus YLR027C, strain aat2, hits give low values 0.92 | S. cerevisiae deletion strains, locus YLR102C, strain apc9, hits give low values 0.589 | S. cerevisiae deletion strains, locus YLR221C, strain rsa3, hits give low values 0.898 | S. cerevisiae deletion strains, locus YLR258W, strain gsy2, hits give low values 0.909 | S. cerevisiae deletion strains, locus YLR268W, strain sec22, hits give low values 0.39 | S. cerevisiae deletion strains, locus YLR342W, strain FKS1, hits give low values 0.891 | S. cerevisiae deletion strains, locus YLR371W, strain rom2, hits give low values 0.433 | S. cerevisiae deletion strains, locus YLR418C, strain cdc73, hits give low values 0.28 | S. cerevisiae deletion strains, locus YML032C, strain rad52, hits give low values 0.392 | S. cerevisiae deletion strains, locus YML124C, strain tub3, hits give low values 0.537 | S. cerevisiae deletion strains, locus YMR058W, strain fet3, hits give low values 0.806 | S. cerevisiae deletion strains, locus YMR078C, strain ctf18, hits give low values 0.826 | S. cerevisiae deletion strains, locus YMR223W, strain ubp8, hits give low values 0.301 | S. cerevisiae deletion strains, locus YNL071W, strain lat1, hits give low values 0.901 | S. cerevisiae deletion strains, locus YNL307C, strain MCK1, hits give low values 0.221 | S. cerevisiae deletion strains, locus YNL322C, strain KRE1 (second series), hits give low values 0.887 | S. cerevisiae deletion strains, locus YNR052C, strain pop2, hits give low values 0.135 | S. cerevisiae deletion strains, locus YOL012C, strain htz1 2.42 [resistant] | S. cerevisiae deletion strains, locus YOL147C, strain pex11, hits give low values 0.433 | S. cerevisiae deletion strains, locus YOR136W, strain idh2, hits give low values 0.498 | S. cerevisiae deletion strains, locus YOR144C, strain elg1, hits give low values 0.609 | S. cerevisiae deletion strains, locus YOR265W, strain rbl2, hits give low values 0.918 | S. cerevisiae deletion strains, locus YOR316C, strain cot1, hits give low values 0.433 | S. cerevisiae deletion strains, locus YPL051W, strain arl3, hits give low values 0.867 | S. cerevisiae deletion strains, locus YPL240C, strain hsp82, hits give low values 0.909 | S. cerevisiae deletion strains, locus YPR119W, strain clb2, hits give low values 0.63 | S. cerevisiae deletion strains, locus YPR163C, strain tif3, hits give low values 0.359 | S. cerevisiae deletion strains, locus YPR167C, strain met16, hits give low values 0.309 | S. cerevisiae deletion strains, strain wtn01, hits give low values 0.22
inactive: S. cerevisiae deletion strains, locus YJR075W, strain HOC1, hits give low values 0.994 | S. cerevisiae deletion strains, locus YKL009W, strain mrt4, hits give low values 0.986 | S. cerevisiae deletion strains, locus YKL068W, hits give low values 0.993 | S. cerevisiae deletion strains, locus YKL085W, strain MDH1 (second series), hits give low values 1 | S. cerevisiae deletion strains, locus YKL085W, strain MDH1, hits give low values 1 | S. cerevisiae deletion strains, locus YKL190W, strain CNB1, hits give low values 0.986 | S. cerevisiae deletion strains, locus YKR091W, strain srl3, hits give low values 0.944 | S. cerevisiae deletion strains, locus YLL041C, strain sdh2, hits give low values 0.954 | S. cerevisiae deletion strains, locus YLR039C, strain RIC1, hits give low values 1.02 | S. cerevisiae deletion strains, locus YLR058C, strain SHM2, hits give low values 1 | S. cerevisiae deletion strains, locus YLR113W, strain HOG1, hits give low values 1 | S. cerevisiae deletion strains, locus YLR262C, strain YPT6 (second series), hits give low values 0.891 | S. cerevisiae deletion strains, locus YLR262C, strain YPT6, hits give low values 1.05 | S. cerevisiae deletion strains, locus YLR320W, strain mms22, hits give low values 0.908 | S. cerevisiae deletion strains, locus YLR330W, strain CHS5, hits give low values 1.01 | S. cerevisiae deletion strains, locus YLR342W, strain FKS1 (second series), hits give low values 1.05 | S. cerevisiae deletion strains, locus YLR357W, strain rsc2, hits give low values 0.859 | S. cerevisiae deletion strains, locus YLR370C, strain arc18, hits give low values 0.917 | S. cerevisiae deletion strains, locus YLR384C, strain iki3, hits give low values 0.954 | S. cerevisiae deletion strains, locus YML016C, strain PPZ1, hits give low values 1.01 | S. cerevisiae deletion strains, locus YML120C, strain ndi1, hits give low values 0.943 | S. cerevisiae deletion strains, locus YMR125W, strain sto1, hits give low values 0.94 | S. cerevisiae deletion strains, locus YMR129W, hits give low values 0.947 | S. cerevisiae deletion strains, locus YMR205C, strain PFK2, hits give low values 0.948 | S. cerevisiae deletion strains, locus YMR231W, strain pep5, hits give low values 0.942 | S. cerevisiae deletion strains, locus YMR263W, strain SAP30, hits give low values 1 | S. cerevisiae deletion strains, locus YMR307W, strain GAS1, hits give low values 1.18 | S. cerevisiae deletion strains, locus YNL067W, strain RPL9B, hits give low values 1.01 | S. cerevisiae deletion strains, locus YNL128W, strain TEP1, hits give low values 0.993 | S. cerevisiae deletion strains, locus YNL153C, strain GIM3, hits give low values 1.01 | S. cerevisiae deletion strains, locus YNL183C, strain NPR1, hits give low values 0.896 | S. cerevisiae deletion strains, locus YNL209W, strain ssb2, hits give low values 0.93 | S. cerevisiae deletion strains, locus YNL233W, strain BNI4, hits give low values 1.02 | S. cerevisiae deletion strains, locus YNL248C, strain rpa49, hits give low values 0.948 | S. cerevisiae deletion strains, locus YNL250W, strain rad50, hits give low values 0.992 | S. cerevisiae deletion strains, locus YNL271C, strain bni1, hits give low values 0.997 | S. cerevisiae deletion strains, locus YNL298W, strain CLA4, hits give low values 0.995 | S. cerevisiae deletion strains, locus YNL322C, strain KRE1, hits give low values 1 | S. cerevisiae deletion strains, locus YNR049C, strain mso1, hits give low values 0.956 | S. cerevisiae deletion strains, locus YOL006C, strain TOP1, hits give low values 1.02 | S. cerevisiae deletion strains, locus YOR001W, strain rrp6, hits give low values 0.952 | S. cerevisiae deletion strains, locus YOR061W, strain CKA2, hits give low values 0.996 | S. cerevisiae deletion strains, locus YOR069W, strain VPS5, hits give low values 1 | S. cerevisiae deletion strains, locus YOR070C, strain gyp1, hits give low values 0.932 | S. cerevisiae deletion strains, locus YOR080W, strain dia2, hits give low values 0.938 | S. cerevisiae deletion strains, locus YOR083W, strain WHI5, hits give low values 0.918 | S. cerevisiae deletion strains, locus YOR106W, strain vam3, hits give low values 0.905 | S. cerevisiae deletion strains, locus YOR184W, strain ser1, hits give low values 1.02 | S. cerevisiae deletion strains, locus YOR231W, strain MKK1, hits give low values 0.95 | S. cerevisiae deletion strains, locus YOR270C, strain vph1, hits give low values 0.925 | S. cerevisiae deletion strains, locus YOR290C, strain snf2, hits give low values 0.927 | S. cerevisiae deletion strains, locus YPL055C, strain LGE1, hits give low values 1.01 | S. cerevisiae deletion strains, locus YPL078C, strain atp4, hits give low values 0.899 | S. cerevisiae deletion strains, locus YPL106C, strain sse1, hits give low values 0.989 | S. cerevisiae deletion strains, locus YPL241C, strain CIN2, hits give low values 1.05 | S. cerevisiae deletion strains, locus YPL256C, strain CLN2, hits give low values 0.955 | S. cerevisiae deletion strains, locus YPR141C, strain kar3, hits give low values 0.997 | S. cerevisiae strains, strain wild type, hits give low values 0.998
